Shown are actives, neighbours in structure and some others; about 11% of the full set was active somewhere.
PNC inhibitor – High Content Assay for Compounds that inhibit the Assembly of the Perinucleolar Compartment; activity change (PNC), negative = inhibition, % at 10 µM; AID 2417, 2010; PC3M PTB-GFP, PNC prevalence imaging, 16 h; hits give low values; 140,000 tested, 3.1% active;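 active = readout at or below -70, meaning at least 70% loss of cells showing the perinucleolar compartment, a nuclear body marking cancer cells; inconclusive = readout between -30 and a set limit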;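 note: plate controls were DMSO wells for no effect and camptothecin positive control wells for full effect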
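Compounds are pinned in duplicate onto adhered PC3M cells stably expressing GFP-tagged PTB and incubated 16 h at 37 C. Cells are then fixed, nuclei stained with Hoechst, and PNC-positive cells counted.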
12-hLO inh – qHTS Assay for Inhibitors of 12-hLO (12-human lipoxygenase). purified 12-hLO, xylenol orange hydroperoxide absorbance. Potency, µM (titrated, usually from 57.1 µM), without a hit: at the top dose activity change, negative = inhibition, hits mostly inhibitors. 150,000 tested, 0.12% active. AID 1452, 2008; note: potency is the fitted concentration of half-maximal effect; nearly all actives have a fitted effect of over 55% in size
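Lipoxygenase turnover measured by absorbance at 573 and 405 nm after Fe-XO development. Human 12hLO 150 nM, arachidonate 40 uM, pH 7.0 Hepes buffer with detergent; 15 min compound preincubation, 30 min reaction.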
IMPase Li cell – qHTS Assay for Identifying the Cell-Membrane Permeable IMPase Inhibitors: Potentiation with Lithium; CHO-M1 cells, IP1 TR-FRET (IP-One), carbachol + lithium; Potency, µM (highest dose often 59.4 µM), for inactives: at the top dose activity, negative = IMPase inhibition, hits mostly inhibitors; 210,000 tested, 0.35% active; AID 1457, 2008;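 note: IP1 builds up when IMPase is blocked and the TR-FRET signal falls; potency is the fitted concentration of half-maximal effect; plate controls were basal vehicle for no effect and high inhibitor control for full effect; nearly all actives have a fitted effect of over 50% in size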
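CHO cells stably expressing M1 receptor (2000/well, cultured 16–30 h) treated 30 min at 37C with compound plus low lithium. Cytosolic IP1 by TR-FRET (665/620 ratio and 620 channel) after 10 min lysis; AC50 by Hill fit.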
ALDH1A1 block – qHTS Assay for Inhibitors of Aldehyde Dehydrogenase 1 (ALDH1A1); Aldehyde dehydrogenase 1A1 (Homo sapiens), P00352; Purified ALDH1A1, NADH fluorescence, propionaldehyde substrate; Potency, µM (titrated, usually from 75.3 µM), for the others: top-dose activity, negative = inhibition, usual class: inhibitors; 220,000 tested, 7.3% active; active = well fitted inhibition curve with a large enough effect, not every such curve was filed as active; inconclusive = small, poorly fitted or top-dose-only effect, or another doubt; inactive = no such curve, though single readings can be large or run the other way;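 note: potency is the fitted concentration of half-maximal effect; plate controls were no enzyme wells and a reference inhibitor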
Target sequence (P00352 whole entry, looked up): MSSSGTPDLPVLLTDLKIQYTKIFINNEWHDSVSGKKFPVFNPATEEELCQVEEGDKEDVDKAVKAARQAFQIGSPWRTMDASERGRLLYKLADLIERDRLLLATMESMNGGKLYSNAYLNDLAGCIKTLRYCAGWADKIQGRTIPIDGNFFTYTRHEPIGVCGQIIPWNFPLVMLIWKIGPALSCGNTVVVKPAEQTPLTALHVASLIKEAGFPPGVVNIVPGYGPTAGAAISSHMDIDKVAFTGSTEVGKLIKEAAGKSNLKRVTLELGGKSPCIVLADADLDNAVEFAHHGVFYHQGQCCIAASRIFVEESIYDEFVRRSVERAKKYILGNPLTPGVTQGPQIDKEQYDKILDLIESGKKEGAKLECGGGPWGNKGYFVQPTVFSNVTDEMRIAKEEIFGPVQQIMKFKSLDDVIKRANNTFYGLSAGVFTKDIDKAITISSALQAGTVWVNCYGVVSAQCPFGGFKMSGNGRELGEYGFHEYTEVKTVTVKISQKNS
HPGD block – qHTS Assay for Inhibitors of HPGD (15-Hydroxyprostaglandin Dehydrogenase); 15-hydroxyprostaglandin dehydrogenase [NAD(+)] (Homo sapiens), P15428; purified HPGD, NADH fluorescence kinetic, PGE2 substrate; Potency, µM, inactives show top-dose activity change, negative = inhibition, usual class: inhibitors; 150,000 tested, 4.3% active; AID 894, 2007; active = well fitted inhibition curve with a large enough effect, not every such curve was filed as active; inconclusive = small, poorly fitted or top-dose-only effect, or another doubt; inactive = no such curve, though single readings can be large or run the other way; note: potency is the fitted concentration of half-maximal effect
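20 nM HPGD preincubated 15 min at room temperature with compound in 50 mM Tris-HCl pH 8, 0.01% Tween 20. Started with 1 mM NAD+ and 30 uM prostaglandin E2; NADH fluorescence (360/450 nm) read 5 times over 30-s intervals, last minus first.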
IMPase inh – qHTS Assay for Identifying the Cell-Membrane Permeable IMPase Inhibitors. inhibition (IP1 accumulation), % at 46.1 µM. AID 901, 2007. Inositol monophosphatase 1 (Rattus norvegicus), P97697. CHO-M1 cells, IP1 accumulation, HTRF TR-FRET ratio. 120,000 tested, under 10 active; active = well fitted curve in the direction sought with a large enough effect in the signal ratio, not every such curve was filed as active; inconclusive = small, poorly fitted or top-dose-only effect, or a change in a side signal; inactive = no such curve, though single readings can be large or run the other way; the % refers to the signal ratio;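 note: cells stimulated with carbachol in lithium chloride buffer; plate controls were DMSO basal wells for no effect and reference inhibitor wells for full effect; higher means more IMPase inhibition seen as more IP1 and lower FRET ratio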
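Seeded CHO-M1 cells were dosed with compound at up to 46 uM, stimulated with carbachol for 30 min, then lysed in IP-One detection reagents. Higher IP1 lowers the TR-FRET signal.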
* hit, by the source's call; ? = inconclusive; . = no result given; [ ] = remark or other dose. Unless noted, calls come from the whole dose curve; as a rule, active = well fitted curve in the direction sought with a large enough effect; inconclusive = small, poorly fitted or top-dose-only effect, or another doubt; inactive = no such curve, though single readings can be large; an effect the other way counts as inactive or inconclusive. Unless noted, % is set by controls: 0 for no effect and ±100 for the full control effect.

SMILES	PNC inhibitor	12-hLO inh	IMPase Li cell	ALDH1A1 block	HPGD block	IMPase inh
O=S(=O)(c1ccccc1)N1CCC2(CCCN(c3ccccn3)C2)CC1	.	0.2%	8.2%	?	-28.7%	.
O=C(NC1CCCCCC1)C1CCN(S(=O)(=O)c2cccc3cccnc23)CC1	45.4	1.0%	0.7%[38.3 µM]	?	-5.1%	-0.5
O=C1CCC/C1=C\c1ccccc1	.	.	4.4%	?	.	.
O=C(O)CSc1ccc2ccccc2n1	?	5.1%	7.08µM*	-58.0%	-17.9%	?
Cc1ccc(NC2=C/C(=N\S(=O)(=O)c3cccs3)c3ccccc3C2=O)c(C)c1	-22.4	-3.9%	27.9%	-15.3%	-11.7%	28.0
COCCNC(=O)c1cc(-c2cccnc2)nc2ccc(Br)cc12	?	7.0%	11.2µM*	10.4%	-14.8%	-18.9
CCCCCCCCCCCCCc1ccco1	.	2.3%	1.2%	-2.9%	-7.5%	.
CCC1=Nc2ccccc2NC2=C1C(=O)CCC2	-28.8	-20.2%	30.7%[38.3 µM]	11.2µM*	-20.4%	0.5
CCCCNC(=O)c1onc(CSc2ccc(C(C)C)cc2)c1C(=O)O	-8.2	-6.9%	7.1%[38.3 µM]	0.6%	10µM*	-1.5
O=C(Cn1ncc(Cl)c(Cl)c1=O)NCC1CCCCC1	?	0.9%	-5.2%	22.4µM*	-8.2%	.
O=C(CN1CCN(CC(=O)Nc2ccccc2Cl)CC1)Nc1ccc2c(c1)OCCO2	-100.0*	-5.8%	-0.6%[38.3 µM]	7.94µM*	-8.3%	-0.4
COc1ccccc1CN1CC[C@@]2(CCCN(S(C)(=O)=O)C2)C1	.	4.1%	7.8%	-9.2%	0.6%	.
Cn1nnc(NC(=S)NC(=O)c2ccc(-c3ccc(Br)cc3)o2)n1	.	.	-6.2%	7.94µM*	.	.
COc1cc2c(cc1OC)C(c1ccccc1O)N(C1CC(=O)N(c3ccccc3)C1=O)CC2 (stereo not drawn)	?	-6.9%	9.4%[38.3 µM]	12.6µM*	-13.2%	-16.2
O=c1c(-c2ccc(Cl)cc2)nc2cnc(N3CCOCC3)nc2n1C1CC1	.	-0.7%	-6.8%	11.2%	-8.0%	.
CC(C)(C)OC(=O)NCCc1nnc(SCC(=O)c2ccc(Cl)cc2)o1	?	-23.9%	-2.8%[38.3 µM]	12.6µM*	-15.2%	18.3
COc1ccc(S(=O)(=O)NC(C)C(=O)Nc2ccccc2F)cc1 (stereo not drawn)	?	-3.9%	2.3%[38.3 µM]	0.7%	-7.1%	8.0
Cc1csc(NC(=O)Cc2ccccc2[N+](=O)[O-])n1	28.3	0.9%	0.6%	-4.5%	-5.3%	.
COC(=O)CCCCCc1ccc(C(C)=O)s1	?	-2.6%	10µM*	-1.1%	?	?
COC(=O)c1ccc(N2C(=O)C3CC(C)=C(C)CC3C2=O)cc1 (stereo not drawn)	.	.	-2.1%	5.1%	.	.
O=C(c1ccc(C#CC2(O)CCCCC2)cc1)N1CCOCC1	?	-7.2%	31.6%[38.3 µM]	-11.3%	14.1µM*	?
O=Cc1ccc(C(=O)O)cc1	.	-0.7%	-14.8%	22.4µM*	-10.4%	.
COc1ccccc1NS(=O)(=O)c1ccc(O)c(C(N)=O)c1	?	-0.3%	10.4%[38.3 µM]	?	-16.2%	-5.7[1.84 µM]
O=C(O)/C=C\c1c2ccc(=O)c(O)c-2oc2c(O)c(O)ccc12	.	-23.6%[11.4 µM]	6.7%	2.7%[13.5 µM]	2.82µM*	.
CCOC(=O)c1c(CC(C)C)csc1NC=O	24.8	-5.2%	14.9%[38.3 µM]	?	-19.3%	7.4
CN(C)c1ccc(CNC(=O)c2ccc(CNc3c(N4CCCCC4)c(=O)c3=O)cc2)cc1	-0.8	-0.2%	4.2%[38.3 µM]	28.2µM*	22.4µM*	4.5
